The values that follow come from PubChem BioAssay AID1347087 (National Center for Advancing Translational Sciences (NCATS), 2019).

Where “and” joins values, the source holds several entries; their conditions need not be identical. Equal entries are not always repeated. Results filed as inconclusive are left out. Unmarked numbers belong to inactive results. Calls of active or inactive are those of the source. The call rests on the fitted dose curve.

The nature of the assay: qHTS for Inhibitors of the Functional Ribonucleoprotein Complex (vRNP) of Lassa (LASV) Arenavirus: LASV Confirmatory Screen - GLuc reporter signal. Background: In qHTS, concentration-response curves come from the screen itself.

Take `O=C(Nc1ccccc1)c1cc([N+](=O)[O-])ccc1Cl`: the Potency is 24.3 µM (active). On the same count and under the same terms, the result for `CCC[C@H](N[C@@H](C)C(=O)N1[C@@H]2CCCC[C@H]2C[C@H]1C(=O)O)C(=O)OCC` reads “inactive”; that for `CO/C=C(/C(=O)OC)c1ccccc1Oc1cc(Oc2ccccc2C#N)ncn1`, 6.27 µM (active); that for `COc1cc2c(cc1OC)CC(=O)N(CCCN(C)C[C@H]1Cc3cc(OC)c(OC)cc31)CC2`, “inactive”. On the same count and under the same terms, the result for `O=C1Cc2cc(CCN3CCN(c4nsc5ccccc45)CC3)c(Cl)cc2N1` reads 2.17 µM (active) and 3.43 µM (active); that for `O=C1c2ccccc2-n2c1nc1ccccc1c2=O`, 2.43 µM (active). Still for that read-out and setting: the result for `O=C(CCCN1CCN(c2ccc(F)cc2)CC1)NC1c2ccccc2CSc2ccccc21` (stereo not given) reads “inactive”; that for `O=C(Nc1ccc([N+](=O)[O-])cc1Cl)c1cc(Cl)ccc1O`, 0.968 µM (active). For `Oc1cc(Cl)ccc1Oc1ccc(Cl)cc1Cl`, the Potency was 25 µM (active). On the same count and under the same terms, under `CC(O)C(O)[C@H]1CNc2nc(N)[nH]c(=O)c2N1` (stereo not given in full) stands “inactive”; under `N#CC(=C(\N)Sc1ccccc1N)/C(C#N)=C(/N)Sc1ccccc1N`, 0.0685 µM (active); under `CC(=O)OCC(=O)[C@@]12N=C(C)O[C@H]1C[C@H]1[C@@H]3CCC4=CC(=O)C=C[C@]4(C)[C@@H]3[C@@H](O)C[C@@]12C`, “inactive”.

Consider `CC[C@@H](C(=O)O)[C@@H]1O[C@@H]([C@@H](C)[C@H](O)[C@H](C)C(=O)[C@H](CC)[C@H]2O[C@]3(C=C[C@@H](O)[C@]4(CC[C@@](C)([C@H]5CC[C@](O)(CC)[C@H](C)O5)O4)O3)[C@H](C)C[C@@H]2C)[C@@H](C)C[C@@H]1C`, for which the Potency was 0.157 µM (active).

Consider `C=C1CC[C@@H]2[C@](C)(CO)[C@H](O)CC[C@@]2(C)[C@@H]1/C=C/C1=CCOC1=O`, for which the Potency is 21.7 µM (active).

For the compound `Cc1ncc([N+](=O)[O-])n1CC(C)O` (stereo not given), the Potency entry was “inactive”. The same measure, in the same setting: under `COc1ccc2c(c1OC)CN1CCc3cc4c(cc3C1C2)OCO4` (stereo not given) stands 21.7 µM (active). Still for that read-out and setting: the result for `COC(=O)c1nc(Cl)c(Cl)nc1N` reads 4.85 µM (active); that for `CCCCCN=C(N)N/N=C/c1c[nH]c2ccc(OC)cc12`, 8.63 µM (active). The same measure, in the same setting: under `CNCCCC1c2ccccc2C=Cc2ccccc21` stands 30.6 µM (active); under `Cc1cc2c(C(C)C)c(O)c(O)c(C=O)c2c(O)c1-c1c(C)cc2c(C(C)C)c(O)c(O)c(C=O)c2c1O`, 9.68 µM (active); under `Cc1ccc2c(c1)C1CN(C)CCC1N2` (stereo not given), “inactive”. Regarding `CCn1c(-c2nonc2N)nc2cnc(Oc3cccc(NC(=O)c4ccc(OCCN5CCOCC5)cc4)c3)cc21`, the Potency is 2.73 µM (active).

For `CCCCC[C@H](O)/C=C/C=C/C/C=C\CCCC(=O)O`, the activity, negative = inhibition was 4.46% [at 0.666 µM]. Take `CC[C@@]1([C@@H]2O[C@@H]([C@H]3O[C@@](O)(CO)[C@H](C)C[C@H]3C)C[C@H]2C)CC[C@H]([C@]2(C)CC[C@]3(C[C@H](O)[C@@H](C)[C@@H]([C@@H](C)[C@@H](OC)[C@H](C)C(=O)O)O3)O2)O1`: the Potency is 0.335 µM (active). On the same count and under the same terms, under `FC(F)(F)c1ccc(C=Cc2nc(COc3ccc(CCCCn4ccnn4)cc3)co2)cc1` stands 0.0153 µM (active).
